LMP1 NFkB inh: EBV LMP1-driven NF-kappaB luciferase reporter inhibitors, primary screen, cell-based, luminescence, single point; LMP1-induced NF-kappaB luciferase reporter cells; inhibition, % at 12.5 µM; 0.69% of 350,000 active; AID 504558, 2011; in the data active = inhibition above about 41%; inconclusive = no clear call, values can overlap the other calls;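 note: 0% = neutral control wells and 100% = reference inhibitor control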
Shn3 3UTR inh: reduction of Shn3 3'UTR firefly luciferase signal, primary screen, Schnurri-3 inhibitor project, cell-based, Clone20 osteoblasts, set 2 | Clone20 osteoblast Shn3 3'UTR firefly luciferase, 24 h | inhibition, % at 12.5 µM | 0.52% of 360,000 active | AID 588674, 2011;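 active = mean inhibition of at least 75% with every replicate also reaching 75%; inconclusive = mean inhibition at least 75% but some replicate below; inactive = mean inhibition below 75%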;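 note: 0% = median of neutral control wells and 100% = pilot-screen positive control compound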
PAX8 reporter: inhibitors of PAX8-driven TPO luciferase reporter, primary screen, RMG-I cells, single concentration | 1.2% of 360,000 active | SteadyGlo, 24 h | inhibition, % at 12.6 µM;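 active = mean replicate inhibition at least 60% with every replicate also reaching 60%; inconclusive = only one of the two criteria is met; inactive = mean below 60% and not all replicates reaching 60%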;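 note: luciferase light reporting Pax8 driven TPO promoter activity; plate controls were median of neutral control wells for no effect and mitoxantrone controls for full effect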
MITF TRPM1 inh: inhibitors of MITF-dependent TRPM1 promoter reporter, primary screen, cell-based, SK-MEL-5, single point, luciferase. AID 488899, 2010. 0.83% of 330,000 active. SK-MEL-5 TRPM1 promoter luciferase, 24 h. inhibition, % at 12.5 µM;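 active = mean inhibition across replicates of 60% or more, whatever share of single replicates reaches that level; inconclusive = some that reach 60%, reason not given; inactive = mean inhibition across replicates below 60%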
Peg3 promoter: Peg3 promoter-driven luciferase inhibitors, primary screen, cell-based, HeLa, luciferase luminescence. HeLa PEG-Prom luciferase reporter, overnight. inhibition, % at 20 µM. 1.7% of 360,000 active. AID 588405, 2011;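 active = inhibition of at least 50% at 20 µM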
HIF-2a inh: HIF-2a reporter inhibitors, primary screen, luminescence, 786-0 RCC cells. inhibition, % at 18.8 µM. 786-0 RCC cells HIF-2a reporter, luciferase luminescence, overnight. 0.72% of 360,000 active. AID 624352, 2012;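 active = inhibition of the luminescence signal of 40% or more relative to plate controls, in a single-dose primary screen at 18.75 µM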
Numbers without * were called inactive; ? = inconclusive; / = no result given. An excerpt weighted towards active compounds, which were near 2.8% of everything screened.

SMILES | LMP1 NFkB inh | Shn3 3UTR inh | PAX8 reporter | MITF TRPM1 inh | Peg3 promoter | HIF-2a inh
CC(C)NC(=O)N1C[C@H]2[C@@H](c3ccccc31)[C@@H](CO)N2Cc1ccccc1 | / | / | 7.8 | / | / | /
C[C@@H]1CN([C@@H](C)CO)C(=O)c2cc(NC(=O)Nc3ccc(C(F)(F)F)cc3)ccc2O[C@@H](C)CCCCO[C@H]1CN(C)Cc1ccc(Cl)c(Cl)c1 | / | / | 92.9* | / | / | /
CCOc1cc(CNCCCN2CCOCC2)cc(Br)c1OCC(=O)Nc1cccc(C(F)(F)F)c1 | -44.7 | 12.7 | / | 74.4* | 68.1* | 18.6
Cc1cc(C)n(CCC(=O)N/N=C/c2ccc(O)cc2)n1 | 4.8 | 2.0 | / | -14.7 | 0.9 | 7.9
CCOC(=O)c1ccc(Nc2ccc(-c3ccc(OC)c(OC)c3)nn2)cc1 | 3.2 | 24.6 | / | -9.8 | 17.3 | -3.6
CO[C@@H]1CN(C)C(=O)c2ccc(NC(=O)NC(C)C)cc2OC[C@@H](C)N(CC2CC2)C[C@@H]1C | / | / | -11.7 | / | / | /
CS(=O)(=O)c1ccc(C(=O)OCc2nnc(-c3ccccc3)o2)cc1[N+](=O)[O-] | -4.8 | 7.4 | 33.7 | 48.3 | 109.0* | 21.2
N#Cc1c(NC(=O)c2ccccc2Cl)n(Cc2ccccc2)c2nc3ccccc3nc12 | 11.1 | 7.0 | 14.5 | 3.0 | 43.8 | -1.6
O=C1Nc2cc(C(=O)NCCN3CCCCCC3)ccc2S/C1=C\c1ccccc1 | 0.1 | 15.9 | 19.9 | 96.0* | 94.4* | 3.6
Cc1ccc(S(=O)(=O)N(C)C[C@H]2Oc3ccc(NC(=O)Nc4ccc(F)cc4)cc3C(=O)N([C@@H](C)CO)C[C@@H]2C)cc1 | / | / | 7.8 | / | / | /
CN(C)CCCNC(=O)C[C@H]1C[C@H](C(=O)N2CCCCC2)[C@@]2(C)c3[nH]c4cc(-c5ccco5)ccc4c3CCN2C1=O | -3.9 | -26.3 | -3.1 | -19.2 | 65.3* | -5.6
Cn1c(=O)c2c(SCC(=O)N3CCCc4ccccc43)nc(C3CC3)nc2n(C)c1=O | -13.4 | 36.8 | -8.6 | 8.4 | 51.8* | 20.4
CN1C(=O)c2cc(NC(=O)C3CCCC3)ccc2OC[C@@H]2O[C@H](CC(=O)NCC3CC3)CC[C@H]21 | / | / | 35.5 | / | / | /
CC1=C(C)C(=O)C(CCCCC#CCCCC#CCO)=C(C)C1=O | 43.3* | -0.8 | / | 31.7 | 6.2 | 10.0
CCCn1c(C)cc(C(=O)CN2C(=O)c3ccccc3C2=O)c1C | -6.4 | -48.9 | -42.4 | -8.0 | -97.8 | -103.1
COC(=O)C1=C(C)N(Cc2ccccc2)C(=NCc2ccccc2)N[C@H]1c1cccc(C(F)(F)F)c1 | 7.5 | 17.1 | / | 89.1* | 99.5* | 9.5
CC(C)N1C(=O)/C(=C\c2nc3ccccc3c(=O)[nH]2)c2ccccc21 | -9.9 | -13.4 | / | -17.8 | 61.2* | 30.5
COc1ccc2cc3[n+](cc2c1O)CCc1cc2c(cc1-3)OCO2 | / | / | -4.8 | / | / | -7.0
NC(c1ccccc1)c1csc(NC(=O)Nc2cccc(Cl)c2)n1 (centres undefined) | / | -0.3 | -32.0 | / | 107.9* | -27.8
CCCNC(=O)N(C)C[C@@H]1Oc2ncc(C3=CCCC3)cc2C(=O)N([C@H](C)CO)C[C@H]1C | / | / | -47.8 | / | / | /
C[C@@H]1CN([C@H](C)CO)C(=O)c2cc(C3=CCCC3)cnc2O[C@H]1CN(C)C(=O)Nc1ccccc1 | / | / | -1.1 | / | / | /
Cc1cc(SCC(=O)OC/C(O)=C(\C#N)c2nc3ccccc3[nH]2)c(C)cc1Br | -2.1 | -1.9 | -4.5 | 32.1 | 51.0* | 7.0
COc1ccc(NC(=O)N(C)C[C@@H]2OCCCC[C@@H](C)Oc3ccc(NC(=O)NC4CCCCC4)cc3C(=O)N([C@H](C)CO)C[C@H]2C)cc1 | / | / | 10.4 | / | / | /
C[C@@H]1CN([C@H](C)CO)C(=O)CCCn2nncc2CO[C@H]1CN(C)C(=O)Nc1ccccc1 | / | / | 3.9 | / | / | /
C[C@@H]1CCCCO[C@H](CN(C)S(=O)(=O)c2ccccc2)[C@H](C)CN([C@@H](C)CO)C(=O)c2cc(NC(=O)Nc3ccc(C(F)(F)F)cc3)ccc2O1 | / | / | 64.0* | / | / | /

Screening data from PubChem.
